Reference: PubChem BioAssay AID1159580 (chemical genetic matrix, 2015)
Among all 5,500 compounds or so, about 2,000 (36%) were called active. Inconclusive results (about 18%) are left out. Rule as the data show it: active = normalized growth mostly below about 0.91 (no sharp cut-off); inconclusive = no clear call, values can overlap the other calls; inactive = mostly above about 0.92. This is one part of the list.

Experiment: chemical genetic growth profiling, strain panel (AID 1159580);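 also: tested at 20 µM; growth read once vehicle control cultures reached saturation at 30 °C; 1 = growth at the plate median or of vehicle wells; lower values mean less growth of the strain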
Details: S. cerevisiae deletion strains, growth OD

Measured: normalized growth

Cc1cc(C)c2cc(C(=O)NCCNc3ccc(C(F)(F)F)cn3)[nH]c2c1
active: locus YDL214C, strain PRR2, stronger effect = lower value 0.468 | locus YDR477W, strain SNF1, stronger effect = lower value 0.457 | locus YER123W, strain YCK3, stronger effect = lower value 0.381 | locus YER133W, strain GLC7, stronger effect = lower value 0.487 | locus YFR019W, strain FAB1, stronger effect = lower value 0.322 | locus YGR040W, strain KSS1, stronger effect = lower value 0.501 | locus YGR052W, strain FMP48, stronger effect = lower value 0.249 | locus YGR092W, strain DBF2, stronger effect = lower value 0.225 | locus YHR030C, strain SLT2, stronger effect = lower value 0.0941 | locus YHR079C, strain IRE1, stronger effect = lower value 0.11 | locus YHR082C, strain KSP1, stronger effect = lower value 0.125 | locus YHR205W, strain SCH9, stronger effect = lower value 0.457 | locus YJL095W, strain BCK1, stronger effect = lower value 0.102 | locus YJL157C, strain FAR1, stronger effect = lower value 0.501 | locus YJR066W, strain TOR1 (second series), stronger effect = lower value 0.212 | locus YJR066W, strain TOR1, stronger effect = lower value 0.121 | locus YKL048C, strain ELM1, stronger effect = lower value 0.511 | locus YKL067W, strain YNK1, stronger effect = lower value 0.567 | locus YKL203C, strain TOR2, stronger effect = lower value 0.233 | locus YLR113W, strain HOG1, stronger effect = lower value 0.137 | locus YLR133W, strain CKI1, stronger effect = lower value 0.446 | locus YLR403W, strain SFP1, stronger effect = lower value 0.557 | locus YML070W, strain DAK1, stronger effect = lower value 0.365 | locus YMR205C, strain PFK2 (second series), stronger effect = lower value 0.551 | locus YNL020C, strain ARK1, stronger effect = lower value 0.415 | locus YNL183C, strain NPR1, stronger effect = lower value 0.169 | locus YOL136C, strain PFK27, stronger effect = lower value 0.398 | locus YOR061W, strain CKA2, stronger effect = lower value 0.59 | locus YOR119C, strain RIO1, stronger effect = lower value 0.341 | locus YOR231W, strain MKK1, stronger effect = lower value 0.129 | locus YPL031C, strain PHO85, stronger effect = lower value 0.276 | locus YPL153C, strain RAD53, stronger effect = lower value 0.184 | locus YPL204W, strain HRR25, stronger effect = lower value 0.268 | locus YPL256C, strain CLN2, stronger effect = lower value 0.137
inactive: locus YAR019C, strain CDC15, stronger effect = lower value 0.983 | locus YBL105C, strain PKC1, stronger effect = lower value 0.971 | locus YBR135W, strain CKS1, stronger effect = lower value 0.983 | locus YBR136W, strain MEC1, stronger effect = lower value 0.981 | locus YBR160W, strain CDC28, stronger effect = lower value 0.97 | locus YDL017W, strain CDC7, stronger effect = lower value 0.98 | locus YDL028C, strain MPS1, stronger effect = lower value 0.98 | locus YDL101C, strain DUN1, stronger effect = lower value 0.936 | locus YDL108W, strain KIN28, stronger effect = lower value 0.972 | locus YDL132W, strain cdc53, stronger effect = lower value 0.992 | locus YDR052C, strain DBF4, stronger effect = lower value 0.983 | locus YDR054C, strain cdc34, stronger effect = lower value 0.968 | locus YDR226W, strain ADK1, stronger effect = lower value 0.983 | locus YFL009W, strain cdc4, stronger effect = lower value 0.991 | locus YFL029C, strain CAK1, stronger effect = lower value 0.985 | locus YFR003C, strain YPI1, stronger effect = lower value 0.976 | locus YFR028C, strain CDC14, stronger effect = lower value 0.976 | locus YIL147C, strain SLN1, stronger effect = lower value 0.984 | locus YJL128C, strain PBS2, stronger effect = lower value 0.961 | locus YJR016C, strain ILV3, stronger effect = lower value 0.985 | locus YKL193C, strain SDS22, stronger effect = lower value 0.989 | locus YMR001C, strain CDC5, stronger effect = lower value 0.986 | locus YMR277W, strain FCP1, stronger effect = lower value 0.992 | locus YNL006W, strain LST8, stronger effect = lower value 0.986 | locus YNL161W, strain CBK1, stronger effect = lower value 0.986 | locus YNL207W, strain RIO2, stronger effect = lower value 0.955 | locus YNL222W, strain SSU72, stronger effect = lower value 0.974 | locus YNL307C, strain MCK1 (second series), stronger effect = lower value 0.644 | locus YOL078W, strain AVO1, stronger effect = lower value 0.985 | locus YOR329C, strain SCD5, stronger effect = lower value 0.984 | locus YPL209C, strain IPL1, stronger effect = lower value 0.976 | locus YPR025C, strain CCL1, stronger effect = lower value 0.98 | locus YPR106W, strain ISR1, stronger effect = lower value 1 | locus YPR111W, strain DBF20, stronger effect = lower value 0.944 | strain NNK1, stronger effect = lower value 0.94 | strain TSCII, stronger effect = lower value 0.985
